Compound activity: PubChem BioAssay, several laboratories
Hits are enriched below; roughly 1.9% of the tested compounds scored in any of these assays.
NR1D1 modulator: Rev-erb alpha (human) modulation; activity, % at 10 µM; 370,000 compounds, 0.79% hits; P20393; AID 1259318; Rev-erbα–FITC-DNA binding, fluorescence polarization, 90 min;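 active means activity above about 14%, limit read from the data; passing the limit was not always enough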;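 further: 0% = DMSO wells with 35 nM protein and 100% = DMSO wells with 750 nM protein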
Target sequence (P20393 whole entry, looked up): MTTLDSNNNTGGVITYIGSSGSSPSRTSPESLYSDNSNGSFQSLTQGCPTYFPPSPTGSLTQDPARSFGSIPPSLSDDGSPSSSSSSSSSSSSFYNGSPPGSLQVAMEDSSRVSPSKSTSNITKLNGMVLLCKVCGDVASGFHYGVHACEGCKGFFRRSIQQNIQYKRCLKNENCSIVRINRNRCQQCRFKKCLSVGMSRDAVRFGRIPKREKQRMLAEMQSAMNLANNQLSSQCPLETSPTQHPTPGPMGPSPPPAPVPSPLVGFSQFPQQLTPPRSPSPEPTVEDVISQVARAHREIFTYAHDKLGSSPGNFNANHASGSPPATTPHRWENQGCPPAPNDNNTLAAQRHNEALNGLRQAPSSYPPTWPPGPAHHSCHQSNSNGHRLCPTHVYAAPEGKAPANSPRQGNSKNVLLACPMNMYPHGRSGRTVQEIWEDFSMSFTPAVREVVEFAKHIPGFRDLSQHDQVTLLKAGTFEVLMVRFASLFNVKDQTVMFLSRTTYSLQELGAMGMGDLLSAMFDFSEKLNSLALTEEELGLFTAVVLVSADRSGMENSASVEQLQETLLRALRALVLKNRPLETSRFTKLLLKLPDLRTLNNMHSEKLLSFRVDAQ
ZTA counter: counter-screen for EBNA-1 inhibitors: inhibitors of Epstein-Barr virus ZTA; P03206; ZTA-DNA binding, fluorescence polarization; inhibition, % at 11 µM; 320,000 compounds, 0.15% hits; in the data active means inhibition above about 33%
p47phox inh: p47phox (human) inhibition. inhibition, % at 24.7 µM. P14598. 220,000 compounds, 0.53% hits. p47phox/p22phox peptide binding, fluorescence polarization, 2 h;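 active means inhibition above about 30%, limit read from the data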;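 further: 0% = p47phox with labelled peptide and 100% = labelled peptide alone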
PG9 binder: small molecules binding HIV-1 gp120 antibody PG9; AID 624416; 360,000 compounds, 0.43% hits; inhibition, % at 6.7 µM; TR-FRET gp120-PG9 antibody binding; in the data active means inhibition above about 8.5%
EBNA-1 inh: blocks EBNA-1 binding to DNA. EBNA-1 DNA binding, fluorescence polarization. inhibition, % at 14.8 µM. 300,000 compounds, 0.34% hits; in the data active means inhibition above about 28%
aDG glyco act: increases alpha dystroglycan glycosylation | Pro5-aDG cells, alpha-DG glycosylation AlphaScreen (IIH6); 0% Pro5, 100% B10-LARGE cell signal | activation, % at 10 µM | 360,000 compounds, 0.22% hits;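 active means activation of at least 8% versus controls, or a plate z-score of at least 8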;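 further: Pro5 are CHO cells carrying HIG-tagged alpha-DG that lacks glycosylation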
NR1D1 mod conf: Rev-erb alpha (human) modulation, hit confirmation | shares compounds with NR1D1 modulator | Rev-erb alpha FITC-DNA binding, fluorescence polarization, 90 min | activation, % at 25 µM | 3,000 compounds, 61% hits;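 active means activation at or above a set limit, or at least 3 SD above the negative control mean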;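 further: 0% = 35 nM protein with DMSO and 100% = 750 nM protein high control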
RORg counter: counter-screen for Rev-erb alpha modulators: RORgamma DNA binding; purified RORgamma protein-FITC-DNA binding, fluorescence polarization; 910 compounds, 8% hits; shares compounds with NR1D1 modulator; IC50, µM;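 active means Compounds whose fitted half-maximal concentration for disrupting protein-DNA binding is below 10 micromolar; the record names Rev-erb in its text, so the target is in doubt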
* hit, by the source's call; i = inactive; x = no result shown.

SMILES | NR1D1 modulator | ZTA counter | p47phox inh | PG9 binder | EBNA-1 inh | aDG glyco act | NR1D1 mod conf | others
Cc1cccc(-c2nnn3c2nc(NCCc2ccc(S(N)(=O)=O)cc2)c2ccccc23)c1 | 78* | 10 | -19 | 1 | -2 | 0 | 56* | RORg counter=i
O=C(Nc1cccnc1)c1cc(-c2ccc(Br)cc2)nc2ccccc12 | 10 | 6 | x | 1 | -3 | 0 | x
COc1ccc(-c2ccc(-c3noc(-c4cccc(OC)c4)n3)c(OC)n2)cc1 | 52* | -4 | x | -1 | -15 | 0 | 0
CN(C)c1ccc(/C=C/c2cc[n+](C)cc2)cc1 | 28* | -4 | -131 | -22 | 4 | 0 | 44* | RORg counter=>40
C=CCNC(=S)Nc1sc2c(c1C(=O)OCC)CC(C(C)C)OC2 (stereo not given) | -3 | -4 | -6 | 0 | -1 | 0 | x
Cc1ccc(C(=O)CSc2nc3ccccc3c(=O)n2-c2ccccc2)s1 | 49* | 9 | -4 | 29* | 2 | 0 | 35* | RORg counter=>40
O=C(COc1nc2ccccc2nc1N1CCOCC1)N1CCc2ccccc21 | 97* | x | -35 | -2 | x | 0 | 62* | RORg counter=4.3*
COc1ccc(S(=O)(=O)N2CCc3ccccc32)cc1C(=O)Nc1ccc(NC(C)=O)cc1 | 58* | x | x | 1 | x | 0 | 41* | RORg counter=>40
COc1nc(-c2ccc(C)cc2)ccc1-c1noc(-c2cccnc2)n1 | 22* | 22 | x | 0 | 5 | 0 | 8
CCc1nc(SCC(=O)NC2CCCC2)c2oc3ccccc3c2n1 | 39* | 15 | x | -1 | 5 | 1 | 56* | RORg counter=>40
CCN(CC)C(=O)Cn1cnc2sc(C(=O)N3CCN(Cc4ccc5c(c4)OCO5)CC3)c(C)c2c1=O | 3 | -17 | -8 | -4 | -13 | 0 | x
COc1ccc(Cn2cc(CN3CC=CS3(=O)=O)nn2)cc1 | 2 | x | x | x | x | x | x
CN(C)c1ccc(/C=C/c2nc3ccccc3c(=O)n2-c2ccc(C(=O)O)cc2)cc1 | 23* | 14 | x | 0 | 8 | 0 | 24*
O=C(Nc1nnc(-c2ccccc2Cl)s1)C1CCN(S(=O)(=O)c2ccc(Cl)cc2)CC1 | 7 | -4 | 9 | 1 | -14 | 0 | x
COc1ccc2c(=O)c3c(=O)n(CCc4ccccc4)c(C(C)C)nc3oc2c1 | 25* | -14 | -9 | -1 | 5 | 0 | 1
CN(Cc1nc2ccccc2c(=O)[nH]1)C(=O)c1cc(-c2ccc(Br)cc2)nc2ccccc12 | 36* | x | x | 1 | x | 0 | 23*
Cc1ccccc1Cn1cc(CN2[C@H](CC(C)C)COc3cc(Br)ccc3S2(=O)=O)nn1 | 5 | x | x | x | x | x | x
CN1C(=O)c2cc(NC(=O)Nc3ccccc3)ccc2OC[C@H]2O[C@@H](CC(=O)NC3CCC3)CC[C@@H]21 | 49* | x | x | x | x | x | 29* | RORg counter=>40
Cc1cccc(CSc2nc3c(cc2C#N)CCC3)c1 | 47* | -2 | -4 | 0 | -8 | 0 | 30*
O=C(Nc1ccccc1Cl)c1cccs1 | -4 | -6 | -7 | -1 | 0 | 0 | x
Cc1ccnc(N2CCC(C(=O)Nc3ccc(Oc4ccccc4)cc3)CC2)n1 | 24* | 2 | -7 | 1 | 0 | 0 | -2
Cc1nc2sc(C(=O)NCc3ccc4c(c3)OCO4)c(N)c2c(C)c1Cl | 8 | x | x | x | x | x | x
CCc1cc2cc3c(cc2nc1SCC(=O)Nc1nccs1)OCO3 | 225* | 3 | -6 | 14* | 17 | 0 | 123* | RORg counter=>40
COC(=O)C1=C(C)NC(=O)CC1c1cc2c(cc1Br)OCO2 (stereo not given) | -1 | -11 | -2 | 2 | -13 | 0 | x
COCCn1c(=NC(=O)c2ccco2)sc2cc(C(=O)OC)ccc21 | 42* | 12 | -8 | -2 | 6 | 0 | 38* | RORg counter=>40
COc1ccc(NC(=O)c2cc(-c3ccc4c(c3)OCO4)on2)cc1 | 33* | -5 | x | -2 | -11 | 0 | 1
Clc1ccc(-n2c(SCc3cccc4ccccc34)nnc2-c2cccnc2)cc1 | 5 | x | x | x | x | x | x
